Inconclusive results are not listed. Activity calls are given as the source filed them. Unless noted, calls follow the shape of the dose curve; as a rule, active = well fitted curve in the direction sought with a large enough effect in the repeat runs; inconclusive = weak or mixed curves; inactive = no such curve, though single readings can be large; an effect the other way counts as inactive or inconclusive.
What was measured:
[1] = qHTS assay to test for compound auto fluorescence at 535 nm (green) in HEK293 cells (AID 720680)
[2] = qHTS assay to test for compound auto fluorescence at 460 nm (blue) in HEK293 cell free culture (AID 720681)
Summary of the method: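 Compounds were added to cell-free DMEM with 10% FBS and fluorescence read directly. The blue channel used 405 nm excitation and 460 nm emission, with triamterene as the reference fluorophore.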

[3] = qHTS assay to test for compound auto fluorescence at 535 nm (green) in HEK293 cell free culture (AID 720682)
Summary of the method: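 Cell-free medium (DMEM, 10% FBS) receives compound or DMSO by pintool. Plate read directly at Ex 485/Em 535 nm. Signal converted to fluorescein equivalency.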

[4] = qHTS assay to test for compound auto fluorescence at 590 nm (red) in HEK293 cell free culture (AID 720683)
Summary of the method: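 Cell-free wells of DMEM with 10% FBS received compound, and intrinsic fluorescence was read at excitation/emission 540/590 nm. Values expressed as equivalence to Rose Bengal sodium.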

[5] = qHTS assay to test for compound auto fluorescence at 590 nm (red) in HepG2 cell free culture (AID 720684)
Summary of the method: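 Rose Bengal sodium served as the reference for red signal. Test compounds were dispensed into serum-containing MEM (10% FBS) without cells, and plates were read at 540/590 nm.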

[6] = qHTS assay to test for compound auto fluorescence at 535 nm (green) in HepG2 cell free culture (AID 720686)
[7] = qHTS assay to test for compound auto fluorescence at 460 nm (blue) in HepG2 cells (AID 720687)
Summary of the method: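 HepG2 cells in MEM with 10% FBS, attached overnight at 37 C, were exposed to compound or DMSO for 1 hr at 37 C, 5% CO2. Blue fluorescence was read at 405/460 nm, with triamterene as reference fluorophore.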

[8] = qHTS assay to identify small molecule antagonists of the glucocorticoid receptor (GR) signaling pathway - cell viability counter screen (AID 720693); also: nearly all actives have a fitted effect of over 55% in size
[9] = qHTS assay for identifying genotoxic compounds that show differential cytotoxicity against isogenic chicken DT40 cell lines with known DNA damage response pathways - wild type cell line (AID 743012); also: nearly all actives have a fitted effect of over 60% in size
Summary of the method: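 Viability by ATP luminescence (CellTiter-Glo, 30 min RT) after 40 h compound treatment at 37 C/5% CO2, using 300 parental DNA repair-proficient DT40 cells per well.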

[10] = qHTS assay for identifying genotoxic compounds that show differential cytotoxicity against isogenic chicken DT40 cell lines with known DNA damage response pathways - Rev3 mutant cell line (AID 743014); also: nearly all actives have a fitted effect of over 55% in size
[11] = qHTS assay for identifying genotoxic compounds that show differential cytotoxicity against isogenic chicken DT40 cell lines with known DNA damage response pathways - Rad54/Ku70 mutant cell line (AID 743015); also: nearly all actives have a fitted effect of over 60% in size; also: potency is read from the fitted curve at half-maximal effect
[12] = qHTS assay to identify small molecule antagonists of the androgen receptor (AR) signaling pathway - cell viability counter screen (AID 743033; also: nearly all actives have a fitted effect of over 45% in size)
[13] = biological target: Androgen receptor (Homo sapiens) (UniProt P10275); experiment: qHTS assay to identify small molecule agonists of the androgen receptor (AR) signaling pathway (AID 743036; active = well fitted activation curve with a large enough effect in the signal ratio in the repeat runs, with a control signal flat, not every such curve was filed as active; the % refers to the signal ratio)
Summary of the method: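 AR-bla HEK293 cells, 2,000/well; 4 h preincubation 37C/5% CO2; compound (DMSO) 16 h at 37C; LiveBLAzer B/G FRET substrate 2 h RT; fluorescence intensity read-out.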

[14] = biological target: Androgen receptor (Homo sapiens) (UniProt P10275); experiment: qHTS assay to identify small molecule agonists of the androgen receptor (AR) signaling pathway using the MDA cell line (AID 743040; also: nearly all actives have a fitted effect of over 20% in size)
Summary of the method: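 Luciferase read-out, ONE-Glo, 30 min RT. Cells: MDA-kb2 AR-luc, MMTV promoter with AR and GR response elements. Compound exposure 16 h, 37C, 0% CO2, after 5 h pre-incubation. qHTS agonist mode.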

[15] = qHTS assay to identify small molecule antagonists of the androgen receptor (AR) signaling pathway using the MDA cell line - cell viability counter screen (AID 743041; also: nearly all actives have a fitted effect of over 45% in size)
Summary of the method: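 Cytotoxicity counter screen: MDA-kb2 AR-luc cells, compound + R1881, 16 h, 37C, 0% CO2; CellTiter-Fluor added at 15.5 h, fluorescence read after 30 min.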

[16] = biological target: Androgen receptor (Homo sapiens) (UniProt P10275); experiment: qHTS assay to identify small molecule antagonists of the androgen receptor (AR) signaling pathway using the MDA cell line (AID 743042; also: nearly all actives have a fitted effect of over 55% in size)
Summary of the method: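 MDA-kb2 breast carcinoma cells carrying MMTV-luciferase (AR/GR responsive) were co-treated with compounds and the agonist R1881 for 16 h at 37C. Inhibition read as ONE-Glo luminescence; CellTiter-Fluor fluorescence measured in parallel for cytotoxicity.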

[17] = biological target: Glucocorticoid receptor (Homo sapiens) (UniProt P04150); experiment: qHTS assay to identify small molecule agonists of the glucocorticoid receptor (GR) signaling pathway (AID 720691; active = well fitted activation curve with a large enough effect in the signal ratio in the repeat runs, not every such curve was filed as active; the % refers to the signal ratio; also: potency is read from the fitted curve at half-maximal effect)
Summary of the method: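 Agonist-mode qHTS in HeLa cells stably expressing a glucocorticoid-response-element beta-lactamase reporter. Fluorescence intensity read with FRET substrate (2 h, room temperature) after 18 h compound treatment at 37 C.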

[18] = biological target: Androgen receptor (Homo sapiens) (UniProt P10275); experiment: qHTS assay to identify small molecule antagonists of the androgen receptor (AR) signaling pathway (AID 743035; active = well fitted inhibition curve with a large enough effect in the signal ratio in the repeat runs, not every such curve was filed as active; the % refers to the signal ratio)
Summary of the method: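 Antagonist mode: AR-bla HEK293 cells co-treated with test compounds and agonist R1881 for 16 h at 37C, 5% CO2. Beta-lactamase activity read as FRET fluorescence after 2 h room-temperature substrate loading.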

[19] = qHTS assay to test for compound auto fluorescence at 460 nm (blue) in HepG2 cell free culture (AID 720685)
Summary of the method: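 Cell-free plates of MEM plus 10% FBS received 23 nL compound or DMSO vehicle; blue-channel (405/460 nm) intensity scored against triamterene as reference fluorophore.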

[20] = biological target: Glucocorticoid receptor (Homo sapiens) (UniProt P04150); experiment: qHTS assay to identify small molecule antagonists of the glucocorticoid receptor (GR) signaling pathway (AID 720692; active = well fitted inhibition curve with a large enough effect in the signal ratio in the repeat runs, not every such curve was filed as active; the % refers to the signal ratio)
Summary of the method: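 Inhibition of dexamethasone-driven (5 nM final) beta-lactamase expression was measured in GRE-reporter HeLa cells over 18 h at 37C. Fluorescence was read after 2 h with the B/G FRET substrate at room temperature.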
% is scaled to controls: 0 for no effect and ±100 for the full control effect.

Chain of Glucocorticoid receptor (Homo sapiens) (P04150 whole entry, looked up): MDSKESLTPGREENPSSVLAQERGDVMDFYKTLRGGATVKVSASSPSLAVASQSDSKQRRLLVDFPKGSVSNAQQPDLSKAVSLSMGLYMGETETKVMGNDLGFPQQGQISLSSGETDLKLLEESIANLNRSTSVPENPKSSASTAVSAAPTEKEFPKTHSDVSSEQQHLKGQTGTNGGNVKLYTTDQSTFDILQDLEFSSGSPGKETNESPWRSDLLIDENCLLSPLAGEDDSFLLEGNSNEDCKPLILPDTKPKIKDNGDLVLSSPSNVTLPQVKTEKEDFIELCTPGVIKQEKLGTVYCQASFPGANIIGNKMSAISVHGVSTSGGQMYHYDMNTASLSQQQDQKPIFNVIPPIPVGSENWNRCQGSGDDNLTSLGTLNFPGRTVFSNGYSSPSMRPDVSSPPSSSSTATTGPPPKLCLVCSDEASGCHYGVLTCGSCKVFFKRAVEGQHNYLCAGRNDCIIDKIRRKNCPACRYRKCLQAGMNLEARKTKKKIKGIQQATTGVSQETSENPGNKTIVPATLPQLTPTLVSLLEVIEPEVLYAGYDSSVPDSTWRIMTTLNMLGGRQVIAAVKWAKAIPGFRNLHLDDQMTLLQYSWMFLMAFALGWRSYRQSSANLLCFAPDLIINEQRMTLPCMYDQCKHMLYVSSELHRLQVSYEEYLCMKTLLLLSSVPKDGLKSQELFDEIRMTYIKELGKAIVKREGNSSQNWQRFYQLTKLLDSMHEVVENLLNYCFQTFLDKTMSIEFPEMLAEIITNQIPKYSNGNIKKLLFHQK
Chain of Androgen receptor (Homo sapiens) (P10275 whole entry, looked up): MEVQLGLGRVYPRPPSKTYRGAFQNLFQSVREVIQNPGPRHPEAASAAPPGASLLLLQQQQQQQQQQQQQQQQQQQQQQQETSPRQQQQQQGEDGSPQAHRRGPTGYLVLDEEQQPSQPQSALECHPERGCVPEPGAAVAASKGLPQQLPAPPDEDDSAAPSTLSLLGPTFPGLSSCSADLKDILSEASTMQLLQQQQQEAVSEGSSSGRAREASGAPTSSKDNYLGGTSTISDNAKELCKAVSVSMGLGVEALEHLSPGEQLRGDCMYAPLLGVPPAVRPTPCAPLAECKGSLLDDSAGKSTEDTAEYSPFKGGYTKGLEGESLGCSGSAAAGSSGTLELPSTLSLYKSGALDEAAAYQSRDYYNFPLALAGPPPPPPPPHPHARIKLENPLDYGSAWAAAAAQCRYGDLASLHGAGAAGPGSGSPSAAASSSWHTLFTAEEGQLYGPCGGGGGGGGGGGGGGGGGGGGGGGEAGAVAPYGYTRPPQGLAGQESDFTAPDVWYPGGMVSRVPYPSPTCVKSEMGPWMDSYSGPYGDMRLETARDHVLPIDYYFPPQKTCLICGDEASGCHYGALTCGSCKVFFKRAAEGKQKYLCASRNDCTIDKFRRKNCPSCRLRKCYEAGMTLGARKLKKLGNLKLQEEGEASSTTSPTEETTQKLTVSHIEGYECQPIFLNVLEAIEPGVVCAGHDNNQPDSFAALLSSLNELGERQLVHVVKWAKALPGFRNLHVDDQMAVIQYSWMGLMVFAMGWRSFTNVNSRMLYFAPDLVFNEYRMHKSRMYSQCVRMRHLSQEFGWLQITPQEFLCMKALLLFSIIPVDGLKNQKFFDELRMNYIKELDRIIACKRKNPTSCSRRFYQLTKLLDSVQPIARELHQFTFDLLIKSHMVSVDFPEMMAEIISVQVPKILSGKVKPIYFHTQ

OCCC(F)(F)C(F)(F)C(F)(F)C(F)(F)C(F)(F)C(F)(F)C(F)(F)C(F)(F)F
inactive: outcome [1] | outcome [2] | outcome [3] | outcome [4] | outcome [5] | outcome [6] | outcome [7] | outcome [8] | Potency [9] | Potency [10] | Potency [11] | Potency [12] | outcome [13] | outcome [14] | Potency [15] | Potency [16]

CN(C)CCOCCO
inactive: outcome [1] | outcome [2] | outcome [3] | outcome [4] | outcome [5] | outcome [6] | outcome [7] | Potency [17] | Potency [9] | Potency [10] | Potency [11] | Potency [12] | Potency [15]

Brc1ccc(-c2ccccc2)cc1
inactive: outcome [1] | outcome [2] | outcome [3] | outcome [4] | outcome [5] | outcome [7] | Potency [17] | outcome [8] | Potency [9] | Potency [10] | Potency [11] | Potency [12] | Potency [15]

CC(C)(C)OC(=O)c1ccc(O)cc1
inactive: outcome [1] | outcome [2] | outcome [3] | outcome [4] | outcome [5] | outcome [6] | outcome [7] | Potency [17] | outcome [8] | Potency [9] | Potency [10] | Potency [11] | Potency [12] | outcome [14] | Potency [15] | Potency [16]

CCOC(=O)[C@H](CCc1ccccc1)N[C@@H](C)C(=O)N1C(=O)N(C)C[C@H]1C(=O)O
inactive: outcome [1] | outcome [2] | outcome [3] | outcome [4] | outcome [5] | outcome [6] | outcome [7] | outcome [8] | Potency [9] | Potency [11] | Potency [12] | Potency [15]

CN(CCOc1ccc(NS(C)(=O)=O)cc1)CCc1ccc(NS(C)(=O)=O)cc1
active: Potency [17] 7.56 µM | Potency [11] 13.3 µM
inactive: outcome [1] | outcome [2] | outcome [3] | outcome [4] | outcome [5] | outcome [6] | outcome [7] | outcome [8] | Potency [12] | Potency [15]

Nc1ccc2cc(S(=O)(=O)O)cc(O)c2c1
inactive: outcome [1] | outcome [2] | outcome [3] | outcome [4] | outcome [5] | outcome [6] | outcome [8] | Potency [9] | Potency [10] | Potency [11] | Potency [12] | Potency [18] | outcome [13] | outcome [14] | Potency [15] | Potency [16]

O=C(CCNNC(=O)c1ccncc1)NCc1ccccc1
inactive: outcome [1] | outcome [2] | outcome [3] | outcome [4] | outcome [5] | outcome [7] | Potency [17] | Potency [9] | Potency [10] | Potency [11] | Potency [12] | Potency [15]

CO[C@@H]1[C@@H](OC(N)=O)[C@@H](O)[C@H](Oc2ccc3c(O)c(NC(=O)c4ccc(O)c(CC=C(C)C)c4)c(=O)oc3c2C)OC1(C)C
inactive: fluorescence, % of fluorescein [1] -0.0123% [at 18.6 µM] | fluorescence, % of fluorescent control [2] 0.0286% [at 18.6 µM] | activity change [3] -0.156% [at 18.6 µM] | fluorescence, % of fluorescent control [4] 0.0652% [at 18.6 µM] | fluorescence, % of fluorescent control [19] 0.0828% [at 18.6 µM] | fluorescence, % of fluorescein control [6] -0.0494% [at 18.6 µM] | fluorescence, % of fluorescent control [7] 0.0292% [at 18.6 µM] | Potency [17] | outcome [20] | outcome [8] | Potency [9] | Potency [10] | Potency [11] | Potency [12] | Potency [15]
